In all, about 220,000 compounds went through this assay and about 2,400 (1.1%) were called active. The list comes from a sample in which actives are over-represented; it also holds similar structures and randomly drawn compounds. Unmarked numbers belong to inactive results.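 Rule for the calls: active = inhibition above a per-campaign cutoff, the mean inhibition of all tested compounds plus 3 SD (cut at about 27% in these data); inactive = the rest.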

This test can be described thus: parental Ba/F3 cell viability inhibition, counter-screen for JAK2V617F inhibitor project, murine pro-B, CellTiter-Glo luminescence (AID 1486).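 Note: 0% = DMSO wells and 100% = JAK Inhibitor I control wells.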 Conditions: CellTiter-Glo ATP luminescence, at 5.6 µM, stronger effect = higher value.
On to `CC(=O)NCc1ccc(S(=O)(=O)NC2CCN(Cc3ccccc3)CC2)cc1`, for which the inhibition was -3.37%.
Consider `O=C(Nc1cccc(S(=O)(=O)NC2=NCCC2)c1)C1CCCCC1`, for which the inhibition was -1.01%.
In the case of `CCCCCc1ccc(-c2ccc(OCC)cc2)nc1` it was 3.47%; in that of `CC(=O)Nc1cccc(OCC(=O)/C=C2\N(C)c3ccccc3C2(C)C)c1`, 44.2% (active).
As for `COC(=O)C(NC(=O)c1ccc(OC)cc1)(Nc1ncc(S(=O)(=O)c2ccc([N+](=O)[O-])cc2)s1)C(F)(F)F` (stereo not drawn), the inhibition is -1.49%.
With `c1cnn(-c2cc(N3CCOCC3)ncn2)c1`, the inhibition is 5.98%.
The value for `CN(C)c1cc[n+](Cc2ccccc2)cc1` was 66.3% (active); that for `C/C(=N/Nc1nc(-c2ccccc2)c(CC(=O)O)s1)c1ccccc1` was 2.81%; that for `COc1ccccc1-c1nc(C#N)c(N2CCC(C(N)=O)CC2)o1` was 1.59%.
With `COc1ccc2c(c1OC)C(=O)OC2Nc1nc(-c2ccccc2)cs1` (stereo not drawn), the inhibition is 40.2% (active).
`O=C(N/N=C/c1coc2ccccc2c1=O)c1cc2ccccc2o1`: the inhibition is 4.3%.
As to `CNC(=O)Nc1cc(C(C)(C)C)no1`, the inhibition was 54.8% (active).
As for `CCn1c2ccccc2c2cc(NC(=O)CNC)ccc21`, the inhibition was 3.93%.
The value for `CCc1[nH]nc(C(=O)N2CCCC(CNS(=O)(=O)c3cccs3)C2)c1C` (stereo not drawn) was 6.5%.
As to `CCCOC(=O)c1[nH]c2c(c1C)C(=O)CC(c1cccs1)C2` (stereo not drawn), the inhibition is 75.9% (active).
With `COc1cccc(Nc2nnc(SCC(=O)N3CC(=O)Nc4ccccc43)s2)c1`, the inhibition was -3.89%.
`COC(=O)C1=C(NC(=O)C(C)(C)C)CCS1`: the inhibition was -0.46%.
For `Cc1ccc(OCC(=O)N/N=C/c2ccncc2)cc1`, the inhibition was -0.78%.
The value for `Cc1csc(NC(=O)c2ccc(-c3ccc(Cl)cc3Cl)o2)n1` was 5.38%; that for `Clc1ccc(C[n+]2cc(-c3ccc(Cl)cc3)n3c2CCC3)cc1` was 58.9% (active); that for `O=C(O)c1cccc(NC(=S)N/N=C/c2c[nH]c3ccccc23)c1` was 7.89%.
The value for `CCN(CC)CCNCc1ccc(OCc2ccc(Cl)nc2)c(OC)c1` was 2.52%; that for `Cc1ccc(-c2nn(-c3ccccc3)cc2CN(Cc2ccccc2)C(=O)CCC(=O)O)o1` was 6.11%.
In the case of `O=C(NCc1ccccc1Cl)C1CCCO1` (stereo not drawn) it was 4.65%; in that of `Cc1cc(C)n(-c2nc(C(F)(F)F)nc3ccccc23)n1`, 7.14%.
Consider `C=CCNC(=S)N1CCc2[nH]c3ccccc3c2C1`, for which the inhibition was 0.22%.
As to `COc1ccc(NC(=O)Nc2ccc3nc(C)c(C)nc3c2)cc1`, the inhibition is 1.19%.
Take `CC(=O)N/C(=C/c1ccc(OC(F)F)cc1)C(=O)O`: the inhibition is 6.54%.

The values above are taken from PubChem BioAssay AID1486 (The Scripps Research Institute Molecular Screening Center, 2009).
